# Results reported in PubChem BioAssay (NCATS).
# Records with an inconclusive call do not appear. Entries that show only a call come without a potency. Active and inactive are the calls of the source. Unless noted, calls come from the whole dose curve.
# Assays:
# [1] = target: Androgen receptor (Homo sapiens) (UniProt P10275); test: qHTS assay for small molecule antagonists of androgen receptor signaling (AID 588516; active = well fitted curve in the direction sought with a large enough effect in the signal ratio, with a control signal flat, not every such curve was filed as active; the % refers to the signal ratio)
# How it was run: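 AR-UAS-bla GripTite HEK 293 cells (2000/well) treated with compound titrations plus 10 nM R1881 for 16 h at 37C. Beta-lactamase read by CCF4 FRET (460/530 nm); IC50 from Hill fits, normalized to R1881 and DMSO control wells.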
# [2] = target: Bile acid receptor (Homo sapiens) (UniProt Q96RI1); test: qHTS assay for small molecule antagonists of farnesoid X receptor signaling (AID 588526)
# How it was run: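 Beta-lactamase reporter antagonist mode: HEK293T FXR-UAS-bla cells, titrated compound, CDCA stimulation, 16 h 37 C, CCF4 dye 2 h RT. Data normalized to CDCA 50 uM and DMSO; Hill-fit IC50.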
# [3] = target: Glucocorticoid receptor (Homo sapiens) (UniProt P04150); test: qHTS assay for small molecule antagonists of glucocorticoid receptor signaling (AID 588533; active = well fitted inhibition curve with a large enough effect in the signal ratio, with a control signal flat, not every such curve was filed as active; the % refers to the signal ratio;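 note: cells stimulated with 2 nM dexamethasone as agonist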)
# How it was run: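 Antagonist-mode qHTS: compound titrations added to GRE-bla HeLa cells, then dexamethasone 2 nM final; 18 h, 37 C. CCF4 FRET fluorescence normalized to dexamethasone and DMSO; IC50 from Hill fit.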
# [4] = qHTS assay for small molecule antagonists of peroxisome proliferator-activated receptor delta signaling (AID 588535; active = well fitted inhibition curve with a large enough effect in the signal ratio, with a control signal flat, not every such curve was filed as active; the % refers to the signal ratio;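 for max response: cells co-treated with a PPAR-delta agonist as stimulator during compound exposure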); settings: HEK293T PPARd-UAS-bla, beta-lactamase FRET ratio, 18 h; 460 nm channel
# How it was run: (§1)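 Cell-based beta-lactamase assay in antagonist mode: 4000 HEK293T PPAR-delta-UAS-bla cells per well, 5 hr preincubation then 18 hr compound incubation at 37 C. IC50 obtained by Hill equation fitting.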
# [5] = target: Peroxisome proliferator-activated receptor delta (Homo sapiens) (UniProt Q03181); test: as above
# How it was run: as §1
# [6] = target: Peroxisome proliferator-activated receptor gamma (Homo sapiens) (UniProt P37231); test: qHTS assay for small molecule agonists of peroxisome proliferator-activated receptor gamma signaling (AID 588536; active = well fitted curve in the direction sought with a large enough effect in the signal ratio, with a control signal flat, not every such curve was filed as active; the % refers to the signal ratio)
# How it was run: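 HEK293 UAS-bla reporter line, 1% charcoal/dextran FBS; titration, 16 h, 37 C; CCF4 loading 2 h RT; fluorescence 460/530 nm. Normalized to rosiglitazone 2 uM = 100%, DMSO = 0%.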
# [7] = target: Vitamin D3 receptor (Homo sapiens) (UniProt P11473); test: qHTS assay for small molecule antagonists of vitamin D receptor signaling (AID 588541);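 note: receptor activated by calcitriol during compound treatment; series mostly up to about 77 µM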
# How it was run: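 Antagonist-mode beta-lactamase reporter assay: HEK293T VDR-UAS-bla cells were exposed to titrated compound alongside 1-alpha,25-dihydroxyvitamin D3 at 3 nM final for 16 h. Values were normalized to the 50 nM agonist control and DMSO basal, with IC50 and efficacy from Hill equation fits.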
# [8] = target: Vitamin D3 receptor (Homo sapiens) (UniProt P11473); test: qHTS assay for small molecule agonists of vitamin D receptor signaling (AID 588543)
# How it was run: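 VDR-UAS-bla HEK293T cells, 2000/well, 2% charcoal-stripped FBS; compound titration 16 h at 37 C; CCF4 beta-lactamase ratio read. Normalized to 50 nM 1-alpha,25-dihydroxyvitamin D3 (100%) and DMSO; Hill fit gives EC50, efficacy.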
# [9] = target: Glucocorticoid receptor (Homo sapiens) (UniProt P04150); test: qHTS assay for small molecule agonists of glucocorticoid receptor signaling (AID 588532; active = well fitted curve in the direction sought with a large enough effect in the signal ratio, with a control signal flat; the % refers to the signal ratio); settings: HeLa MMTV-bla, beta-lactamase ratio, agonist, 18 h; stronger effect = higher value; percent of dexamethasone control, DMSO zero
# How it was run: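 Quantitative HTS using CellSensor MMTV-bla HeLa cells in charcoal/dextran-treated serum; compounds tested up to 92 uM. After 18 h at 37 C, CCF4 dye reported reporter induction.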
# [10] = target: Peroxisome proliferator-activated receptor gamma (Homo sapiens) (UniProt P37231); test: qHTS assay for small molecule antagonists of peroxisome proliferator-activated receptor gamma signaling (AID 588537; active = well fitted inhibition curve with a large enough effect in the signal ratio, with a control signal flat, not every such curve was filed as active; the % refers to the signal ratio;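 note: reporter cells co-stimulated with 50 nM rosiglitazone agonist during compound treatment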)
# How it was run: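 Inhibitors of agonist-stimulated UAS-bla reporter activity were sought in HEK293 cells; rosiglitazone (50 nM) defined full signal and DMSO baseline. Curves fitted to Hill model gave IC50 and efficacy.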
# Sequence of Androgen receptor (Homo sapiens) (P10275 whole entry, looked up): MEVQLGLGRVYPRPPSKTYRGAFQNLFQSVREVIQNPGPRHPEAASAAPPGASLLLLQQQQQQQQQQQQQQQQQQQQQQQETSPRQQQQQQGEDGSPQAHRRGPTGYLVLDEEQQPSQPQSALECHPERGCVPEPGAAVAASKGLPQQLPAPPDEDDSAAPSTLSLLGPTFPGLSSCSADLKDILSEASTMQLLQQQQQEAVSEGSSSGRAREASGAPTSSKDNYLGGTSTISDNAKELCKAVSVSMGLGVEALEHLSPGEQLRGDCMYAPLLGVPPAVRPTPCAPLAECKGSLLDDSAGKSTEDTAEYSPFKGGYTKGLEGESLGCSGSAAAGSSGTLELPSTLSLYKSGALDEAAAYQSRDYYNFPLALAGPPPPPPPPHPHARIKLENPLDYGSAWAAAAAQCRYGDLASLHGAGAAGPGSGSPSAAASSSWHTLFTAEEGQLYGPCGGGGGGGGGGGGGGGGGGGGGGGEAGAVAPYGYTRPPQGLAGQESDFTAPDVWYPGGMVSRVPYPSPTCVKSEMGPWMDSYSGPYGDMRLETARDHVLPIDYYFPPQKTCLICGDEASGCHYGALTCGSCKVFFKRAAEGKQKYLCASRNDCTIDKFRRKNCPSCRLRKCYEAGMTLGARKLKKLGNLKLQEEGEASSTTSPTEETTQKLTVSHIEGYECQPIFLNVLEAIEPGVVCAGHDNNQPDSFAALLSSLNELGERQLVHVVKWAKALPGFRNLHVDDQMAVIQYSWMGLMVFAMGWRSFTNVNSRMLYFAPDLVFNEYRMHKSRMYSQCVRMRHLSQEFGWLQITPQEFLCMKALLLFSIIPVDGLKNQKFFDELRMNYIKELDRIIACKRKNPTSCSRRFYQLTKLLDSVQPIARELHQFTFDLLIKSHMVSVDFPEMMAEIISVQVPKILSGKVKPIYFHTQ
# Sequence of Glucocorticoid receptor (Homo sapiens) (P04150 whole entry, looked up): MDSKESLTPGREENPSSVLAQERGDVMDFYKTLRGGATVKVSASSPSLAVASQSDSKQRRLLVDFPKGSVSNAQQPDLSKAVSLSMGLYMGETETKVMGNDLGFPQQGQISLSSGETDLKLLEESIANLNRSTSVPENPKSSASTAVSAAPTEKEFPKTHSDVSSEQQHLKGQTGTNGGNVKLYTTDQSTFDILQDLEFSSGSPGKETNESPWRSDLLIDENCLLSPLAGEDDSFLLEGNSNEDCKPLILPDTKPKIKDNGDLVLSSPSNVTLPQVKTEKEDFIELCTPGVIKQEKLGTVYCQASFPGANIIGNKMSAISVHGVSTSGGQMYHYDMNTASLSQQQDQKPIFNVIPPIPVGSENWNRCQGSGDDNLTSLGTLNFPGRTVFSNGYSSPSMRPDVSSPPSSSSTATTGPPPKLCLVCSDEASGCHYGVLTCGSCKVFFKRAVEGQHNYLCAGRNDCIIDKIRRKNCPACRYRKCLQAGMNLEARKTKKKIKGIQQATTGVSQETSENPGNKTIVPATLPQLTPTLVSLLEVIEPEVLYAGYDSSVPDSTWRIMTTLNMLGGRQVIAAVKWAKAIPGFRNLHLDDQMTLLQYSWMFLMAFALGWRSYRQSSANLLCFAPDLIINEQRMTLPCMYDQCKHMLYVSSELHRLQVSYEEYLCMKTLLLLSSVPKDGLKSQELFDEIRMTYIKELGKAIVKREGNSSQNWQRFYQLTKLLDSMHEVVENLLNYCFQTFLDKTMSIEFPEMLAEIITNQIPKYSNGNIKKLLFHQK
# Sequence of Peroxisome proliferator-activated receptor gamma (Homo sapiens) (P37231 whole entry, looked up): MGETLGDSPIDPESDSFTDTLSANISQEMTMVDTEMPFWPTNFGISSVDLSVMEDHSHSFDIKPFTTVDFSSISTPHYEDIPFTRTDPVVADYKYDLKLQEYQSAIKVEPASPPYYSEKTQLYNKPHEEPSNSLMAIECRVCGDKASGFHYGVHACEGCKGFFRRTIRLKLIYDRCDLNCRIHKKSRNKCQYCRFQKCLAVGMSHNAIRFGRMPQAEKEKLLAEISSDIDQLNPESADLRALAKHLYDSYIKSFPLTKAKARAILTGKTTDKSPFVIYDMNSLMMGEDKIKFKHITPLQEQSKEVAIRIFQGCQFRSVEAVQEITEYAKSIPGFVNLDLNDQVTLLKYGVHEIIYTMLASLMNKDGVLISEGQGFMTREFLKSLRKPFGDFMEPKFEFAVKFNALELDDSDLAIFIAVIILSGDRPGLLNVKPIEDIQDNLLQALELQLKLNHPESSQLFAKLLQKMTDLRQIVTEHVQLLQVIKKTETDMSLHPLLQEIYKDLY
# Sequence of Peroxisome proliferator-activated receptor delta (Homo sapiens) (Q03181 whole entry, looked up): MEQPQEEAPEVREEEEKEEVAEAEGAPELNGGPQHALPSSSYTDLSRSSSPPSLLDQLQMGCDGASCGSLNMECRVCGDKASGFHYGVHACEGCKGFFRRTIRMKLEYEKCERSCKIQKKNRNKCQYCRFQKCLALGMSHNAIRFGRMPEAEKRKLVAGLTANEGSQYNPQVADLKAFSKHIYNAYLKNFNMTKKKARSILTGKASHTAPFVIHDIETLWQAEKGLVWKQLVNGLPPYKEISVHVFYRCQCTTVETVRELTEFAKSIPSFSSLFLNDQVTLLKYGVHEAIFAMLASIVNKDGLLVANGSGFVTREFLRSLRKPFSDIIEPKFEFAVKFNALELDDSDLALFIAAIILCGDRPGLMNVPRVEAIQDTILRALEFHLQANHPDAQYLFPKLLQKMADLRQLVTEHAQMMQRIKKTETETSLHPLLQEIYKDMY
# Sequence of Vitamin D3 receptor (Homo sapiens) (P11473 whole entry, looked up): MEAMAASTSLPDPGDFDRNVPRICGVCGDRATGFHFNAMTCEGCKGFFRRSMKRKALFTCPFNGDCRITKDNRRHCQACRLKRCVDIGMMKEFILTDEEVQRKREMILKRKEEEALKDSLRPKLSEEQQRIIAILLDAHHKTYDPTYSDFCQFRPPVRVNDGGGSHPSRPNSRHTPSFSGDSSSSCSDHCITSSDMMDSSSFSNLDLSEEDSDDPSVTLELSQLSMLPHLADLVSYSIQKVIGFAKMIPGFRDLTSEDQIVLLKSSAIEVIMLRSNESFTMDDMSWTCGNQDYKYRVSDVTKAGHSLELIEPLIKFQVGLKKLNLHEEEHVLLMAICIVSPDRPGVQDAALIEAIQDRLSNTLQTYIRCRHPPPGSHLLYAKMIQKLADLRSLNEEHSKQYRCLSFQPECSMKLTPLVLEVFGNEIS
# Sequence of Bile acid receptor (Homo sapiens) (Q96RI1 whole entry, looked up): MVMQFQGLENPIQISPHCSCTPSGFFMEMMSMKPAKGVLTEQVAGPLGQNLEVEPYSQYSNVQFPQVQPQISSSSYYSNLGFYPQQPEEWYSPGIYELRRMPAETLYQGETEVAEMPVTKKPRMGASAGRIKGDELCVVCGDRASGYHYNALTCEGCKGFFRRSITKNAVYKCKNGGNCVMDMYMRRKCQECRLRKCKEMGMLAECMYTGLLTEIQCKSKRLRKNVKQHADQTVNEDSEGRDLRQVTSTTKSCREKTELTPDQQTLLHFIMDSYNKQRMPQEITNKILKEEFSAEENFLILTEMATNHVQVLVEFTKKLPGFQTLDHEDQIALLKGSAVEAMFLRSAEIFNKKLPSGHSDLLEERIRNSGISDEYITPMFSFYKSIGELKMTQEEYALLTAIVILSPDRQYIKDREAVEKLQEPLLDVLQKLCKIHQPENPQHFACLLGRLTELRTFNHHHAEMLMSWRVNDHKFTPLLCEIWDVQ
SMILES,outcome [1],outcome [2],outcome [3],max response [4] [%],Potency [5],outcome [6],outcome [7],outcome [8],activation [9],outcome [10]
CCCOCC(C)OCC(C)O (stereo unspecified),inactive,inactive,inactive,-11.5,inactive,inactive,inactive,inactive,–,–
Cc1ccccc1C(N)=O,–,inactive,inactive,16.7,inactive,inactive,–,–,-0.107% (inactive),inactive
O=C(Cl)c1ccccc1[N+](=O)[O-],inactive,–,inactive,–,–,–,–,–,-0.396% (inactive),–
CCCCCCCCC/C=C/CC1CC(=O)OC1=O (stereo unspecified),inactive,inactive,inactive,–,–,inactive,inactive,inactive,0.907% (inactive),–
CC(O)CC(C)O (stereo unspecified),–,inactive,inactive,7.44,inactive,inactive,inactive,inactive,0.893% (inactive),inactive
Cc1ccc(Cl)cc1N,–,inactive,inactive,-18.2,inactive,inactive,inactive,inactive,-7.53% (inactive),inactive
C=C(C)C1CC=C(C)C(OC(C)=O)C1 (stereo unspecified),–,inactive,inactive,6.72,inactive,inactive,inactive,inactive,3.07% (inactive),inactive
C1COC1,–,inactive,inactive,-21,inactive,inactive,inactive,inactive,0.529% (inactive),inactive
FC(F)(F)c1cccc(Cl)c1,inactive,inactive,inactive,–,–,–,–,–,-8.16% (inactive),–
Nc1cccc([N+](=O)[O-])c1,inactive,inactive,inactive,–,–,–,–,–,0.474% (inactive),inactive
CC(C)c1ccccc1,inactive,inactive,inactive,–,–,inactive,inactive,inactive,-12.7% (inactive),inactive
O=[N+]([O-])c1cc(C(F)(F)F)ccc1Cl,inactive,–,inactive,–,–,inactive,–,–,-0.113% (inactive),inactive
CCN(Cc1ccccc1)c1ccccc1,inactive,–,–,–,–,inactive,–,–,–,inactive
CC(=C/C=C/C(C)=C/C=C/C=C(C)/C=C/C=C(C)/C=C/C(=O)O)/C=C/C(=O)O,inactive,inactive,–,11.7,inactive,inactive,inactive,inactive,-6.11% (inactive),inactive
CCCC(C)CO (stereo unspecified),inactive,inactive,inactive,-16,inactive,inactive,–,–,0.0234% (inactive),inactive
CC/C=C1/OC(=O)c2ccccc21,inactive,–,inactive,6.22,inactive,inactive,inactive,inactive,-3.66% (inactive),–

SMILES,outcome [1],outcome [2],outcome [3],max response [4] [%],Potency [5],outcome [6],outcome [7],outcome [8],activation [9],outcome [10]
Cc1ccc(N(C)C)cc1,inactive,–,inactive,17.3,inactive,inactive,inactive,inactive,-4.85% (inactive),–
c1ccsc1,inactive,–,inactive,-2.14,–,inactive,inactive,–,–,inactive
CCOc1cc(OCC)c(C(C)=O)cc1OCC,inactive,inactive,inactive,–,–,inactive,inactive,inactive,-0.956% (inactive),inactive
CNC(=O)N(c1ccccc1)c1ccccc1,inactive,–,–,–,–,inactive,–,–,–,–
CCCC(Cl)CCCC(Cl)CCC(Cl)CCC(Cl)CCC(Cl)CCCC(Cl)CCC (stereo unspecified),inactive,–,inactive,-30.6,inactive,inactive,inactive,inactive,3.07% (inactive),–
BrC(Br)C(Br)Br,inactive,–,–,-3.11,inactive,inactive,inactive,inactive,-1.02% (inactive),inactive
CCC(C)(C)OC,–,inactive,inactive,12.9,inactive,inactive,–,–,-0.431% (inactive),inactive
Cc1cccc(C(=O)O)c1,inactive,–,–,-5.23,–,inactive,inactive,inactive,–,inactive
CC(=O)CC(C)C,inactive,inactive,inactive,19.2,–,inactive,inactive,inactive,21.2% (inactive),–
C=C(C)C(=O)OC,–,inactive,inactive,-44.8,inactive,inactive,–,–,-3.9% (inactive),inactive
CC(C=O)Cc1ccc(C(C)(C)C)cc1 (stereo unspecified),inactive,inactive,inactive,41.6,–,inactive,–,inactive,-5.34% (inactive),inactive
CCOc1ccc(NC(C)=O)cc1N,inactive,–,–,-0.981,inactive,inactive,inactive,inactive,–,–
COc1cccc2sc(N)nc12,inactive,inactive,–,-34.4,–,inactive,–,inactive,–,–
Cc1ccc(S(=O)(=O)NC2CCCCC2)cc1,–,inactive,inactive,42.4,inactive,–,–,–,-3.36% (inactive),–
Nc1cc(S(=O)(=O)O)ccc1O,inactive,–,inactive,15.9,inactive,inactive,inactive,inactive,-0.152% (inactive),–
